Screen size: about 1,900 compounds; about 250 (13%) were called active. Not shown: some 4% with an inconclusive outcome.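 How the source made its calls: active means fitted curve reaches 40% rescue activity at or below the top valid dose, in every test run; inconclusive means test runs disagree, some active and some inactive; inactive means every run misses the threshold or moves the wrong way.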 Not all results are given here. Entries with a potency or affinity are not part of this list.

A short description of this assay: rescue of simvastatin-induced ATP loss – cell-based, C2C12 myotubes, ATP luminescence, cherry pick, dose response (AID 624405).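 Further: myotubes are challenged with simvastatin at 10 µM to lower ATP.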 To be noted: 48 h, scaled: DMSO wells 0, geranylgeraniol wells 100; series mostly up to 19.5 µM.
For `CCOC(=O)c1cccc(NC(=O)C2CCCO2)c1` (centres undefined), the compound was called inactive.
For `Cc1ccc(C2C=C(c3ccccc3OC(F)F)Nc3ncnn32)cc1` (centres undefined) the value was “inactive”; for `CNC(=O)CC(=O)Nc1ccccc1C(=O)O`, “inactive”.
In the case of `O=c1c2c3c(sc2nc2n1CCCS2)CCCC3`, the compound was classed as inactive.
`C=CCOC(=O)c1ccc(-n2cncn2)nc1`: the compound was called inactive.
Under `CCC(C(=O)Nc1ccccc1-c1ccccc1)c1ccccc1` (centres undefined) stands “inactive”; under `CCOCCc1nnc(NC(=O)C(CC)c2ccccc2)s1` (centres undefined), “inactive”; under `C[C@@H]1CN([C@H](C)CO)C(=O)Cc2cc(NS(=O)(=O)c3cccs3)ccc2O[C@@H]1CN(C)Cc1ccc(-c2ccccc2)cc1`, “inactive”.
Under `Cc1ccc(S(=O)(=O)Nc2ccc3c(c2)CC(=O)N([C@H](C)CO)C[C@@H](C)[C@H](CN(C)Cc2ccc(-c4ccccc4)cc2)O3)cc1` stands “inactive”.
Turning to `COc1ccc(S(=O)(=O)Nc2ccc3c(c2)CC(=O)N([C@H](C)CO)C[C@@H](C)[C@H](CN(C)Cc2ccccc2)O3)cc1`, the call was inactive.
For `C[C@@H]1CN([C@@H](C)CO)C(=O)Cc2cc(NS(=O)(=O)c3ccc(F)cc3)ccc2O[C@H]1CN(C)Cc1ccc(-c2ccccc2)cc1`, the result was inactive.
For `COc1ccc(CN(C)C[C@@H]2Oc3ccc(NS(=O)(=O)c4ccc(C)cc4)cc3CC(=O)N([C@H](C)CO)C[C@H]2C)cc1` the value was “inactive”; for `COc1ccc(CN(C)C[C@H]2Oc3ccc(NS(=O)(=O)c4ccccc4)cc3CC(=O)N([C@@H](C)CO)C[C@@H]2C)cc1`, “inactive”.
For `C[C@H]1CN([C@@H](C)CO)C(=O)Cc2cc(NS(=O)(=O)c3cn(C)cn3)ccc2O[C@@H]1CN(C)Cc1ccc(-c2ccccc2)cc1` the value was “inactive”; for `Cc1ccc(S(=O)(=O)Nc2ccc3c(c2)CC(=O)N([C@@H](C)CO)C[C@@H](C)[C@H](CN(C)Cc2ccc(Oc4ccccc4)cc2)O3)cc1`, “inactive”.
Regarding `COc1ccc(CN(C)C[C@H]2Oc3ccc(NS(=O)(=O)c4ccc(F)cc4)cc3CC(=O)N([C@@H](C)CO)C[C@@H]2C)cc1`, the compound was called inactive.
For the compound `COC(=O)CCC(=O)Nc1sc(C)c(C)c1C(N)=O`, the compound was called inactive.
`C[C@@H]1CCCCO[C@@H](CN(C)C(=O)C2CCCCC2)[C@H](C)CN([C@@H](C)CO)C(=O)c2cc(NS(=O)(=O)c3ccccc3)ccc2O1`: the result was inactive.
Under `COc1ccc(CN2[C@@H]3CNc4ccccc4[C@@H]3[C@@H]2CO)cc1` stands “inactive”.
For `C[C@@H]1CCCCO[C@H](CN(C)C(=O)NC2CCCCC2)[C@H](C)CN([C@@H](C)CO)C(=O)c2cc(NC(=O)Nc3cccc4ccccc34)ccc2O1`, the result was inactive.
Under `C[C@H](CO)N1C[C@H](C)[C@@H](CN(C)Cc2ccc(Oc3ccccc3)cc2)Oc2ccc(NC(=O)Cc3cn(C)c4ccccc34)cc2CC1=O` stands “inactive”; under `O=C(OCC(=O)N1CCOCC1)c1ccccc1SCC(=O)N1CCCC1`, “inactive”; under `C[C@H](CO)N1C[C@H](C)[C@@H](CN(C)Cc2ccc(C(F)(F)F)cc2)Oc2ccc(NS(=O)(=O)c3cccs3)cc2CC1=O`, “inactive”.
Under `CC(=O)N1CCN(c2nnnn2-c2ccccc2)CC1` stands “inactive”; under `COCc1cc(C)nc(N2CCN(Cc3ccccc3)CC2)c1C#N`, “inactive”; under `COc1ccc(S(=O)(=O)Nc2ccc3c(c2)C(=O)N([C@@H](C)CO)C[C@@H](C)[C@H](CN(C)C(=O)c2ccccc2)OCCCC[C@@H](C)O3)cc1`, “inactive”.
As to `COc1ccc2[nH]c(=O)c(CNc3ccc(C)c(C)c3)cc2c1`, the compound was called inactive.
For `COc1ccc2[nH]c(=O)c(CN(CCc3ccccc3)C(C)=O)cc2c1` the value was “inactive”; for `CC(=O)N1C=CN(C(C)=O)C(c2cn(C)c3ccccc23)C1c1cn(C)c2ccccc12` (centres undefined), “inactive”.
Under `Cc1cc(C)nc(NC(=NCCc2c[nH]c3ccccc23)NC(=O)c2ccco2)n1` stands “inactive”; under `O=C(Cc1coc(-c2ccc(F)cc2)n1)Nc1ccccc1`, “inactive”; under `CCCCCNC(=O)C1CC=CCC1C(=O)O` (centres undefined), “inactive”.
Under `C[C@@H]1CN([C@H](C)CO)C(=O)Cc2cc(NC(=O)CCCCCC(=O)Nc3ccccc3N)ccc2O[C@H]1CN(C)CC1CCCCC1` stands “inactive”; under `C[C@H]1CN([C@@H](C)CO)C(=O)Cc2cc(NC(=O)CCCCCC(=O)Nc3ccccc3N)ccc2O[C@@H]1CN(C)CC1CCCCC1`, “inactive”.
On to `COc1ccc(S(=O)(=O)N(C)C[C@@H]2OCCCC[C@H](C)Oc3ccc(NC(=O)Nc4ccc(C(F)(F)F)cc4)cc3C(=O)N([C@@H](C)CO)C[C@@H]2C)cc1`, for which the result was inactive.
For `OC[C@H]1[C@@H]2c3ccccc3NC[C@@H]2N1Cc1ccccc1Cl` the value was “inactive”.
Turning to `CCOc1ccccc1OCCOc1ccccc1CC`, the compound was called inactive.
Turning to `COc1ccc(NC(=O)N(C)C[C@@H]2OCCCC[C@@H](C)Oc3ccc(NS(=O)(=O)c4c(C)noc4C)cc3C(=O)N([C@H](C)CO)C[C@H]2C)cc1`, the compound was called inactive.
For `C[C@@H]1CN([C@@H](C)CO)C(=O)c2cc(NC(=O)Cc3cn(C)c4ccccc34)ccc2O[C@H]1CN(C)S(=O)(=O)c1cccs1` the value was “inactive”.
For `CC(C)(C)c1cc(C(F)(F)F)c(C#N)c(=O)[nH]1` the value was “inactive”.
For `C=CCn1c(COc2ccc(Cl)cc2)nnc1SCC(=O)c1c(N)n(C)c(=O)n(C)c1=O` the value was “inactive”; for `COc1ccc(S(=O)(=O)Nc2ccc3c(c2)CC(=O)N([C@H](C)CO)C[C@@H](C)[C@@H](CN(C)Cc2ccc(C(F)(F)F)cc2)O3)cc1`, “inactive”.
Take `CCOC(=O)C1CCN(C=Nc2cc(C)on2)CC1`: the outcome was inactive.
Under `COc1ccc(S(=O)(=O)Nc2ccc3c(c2)C(=O)N([C@@H](C)CO)C[C@H](C)[C@@H](CN(C)S(=O)(=O)c2ccc(F)cc2)OCCCC[C@H](C)O3)cc1` stands “inactive”.
For `NC(=O)C1CCN(Cc2nc3cc(Cl)ccc3c(=O)[nH]2)CC1`, the outcome was inactive.
As to `C[C@@H]1CCCCO[C@@H](CN(C)C(=O)Nc2cccc3ccccc23)[C@H](C)CN([C@@H](C)CO)C(=O)c2cc(NS(=O)(=O)c3ccc(Cl)cc3)ccc2O1`, the compound was called inactive.
Take `CCC/C(=C1/c2ccccc2C(=O)N1c1ccccc1)c1ccc2c(c1)OCCO2`: the call was inactive.
Turning to `C[C@H](CO)N1C[C@H](C)[C@@H](CN(C)Cc2ccccc2F)Oc2ncc(C3=CCCCC3)cc2C1=O`, the compound was classed as inactive.
Under `C[C@@H]1CN([C@H](C)CO)C(=O)Cc2cc(NC(=O)Cc3cn(C)c4ccccc34)ccc2O[C@H]1CN(C)Cc1ccc(-c2ccccc2)cc1` stands “inactive”.

The record behind these values is PubChem BioAssay AID624405 (Broad Institute, 2012).
